Measurements published in PubChem BioAssay (NCI).
Compounds without any hit were thinned out: in the full panel of roughly 79,000, 15% have a hit. Active and inactive are the calls of the source. Rule as the data show it: active = growth inhibition above about 70%; inactive = the rest.

How the values were obtained:
[1] = NCI Yeast Anticancer Drug Screen. Data for the rad52 strain (AID 147);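 also: 0% = growth of vehicle-treated control cultures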; conditions: S. cerevisiae rad52 mutant growth inhibition, hits give high values
In short: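 Screen used a yeast mutant impaired in DNA repair. After compound exposure, growth was measured. Values reflect inhibition compared with vehicle-treated cells.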

[2] = NCI Yeast Anticancer Drug Screen. Data for the wt1 strain (AID 149);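 also: 0% = growth of vehicle-treated wt1 cultures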; conditions: S. cerevisiae wt1 strain (SPY 50644) growth inhibition, hits give high values
In short: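 Using yeast strain wt1, compound-induced growth inhibition was determined against vehicle-treated cultures.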

[3] = NCI Yeast Anticancer Drug Screen. Data for the rad50EPP+ strain (AID 151);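 also: 0% = growth of vehicle-treated control cultures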; conditions: S. cerevisiae rad50 mutant strain, hits give high values
In short: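 Exposing the rad50EPP+ strain to each compound, growth was compared with vehicle-only cultures to give inhibition.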

[4] = NCI Yeast Anticancer Drug Screen. Data for the mgt1 strain (AID 153); conditions: S. cerevisiae mgt1 mutant growth inhibition, hits give high values
In short: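 Genetically defined yeast (mgt1) treated with compound; inhibition of growth expressed against vehicle-treated controls.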

[5] = NCI Yeast Anticancer Drug Screen. Data for the rad50 strain (AID 155);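 also: 0% = growth of vehicle-only cultures of the same strain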; conditions: S. cerevisiae rad50 strain growth inhibition, hits give high values
In short: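 Relative growth inhibition (compound vs vehicle) was measured in yeast with a defined repair-gene alteration.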

[6] = NCI Yeast Anticancer Drug Screen. Data for the mec2-1 strain (AID 157); conditions: S. cerevisiae mec2-1 strain, hits give high values
In short: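 Readout is yeast growth inhibition, normalised to vehicle-treated controls, in the mec2-1 strain exposed to compound.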

[7] = NCI Yeast Anticancer Drug Screen. Data for the rad14 strain (AID 159);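 also: 0% = growth of vehicle-treated control cultures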; conditions: S. cerevisiae rad14 strain growth inhibition, hits give high values
In short: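 Screen for anticancer potential: a yeast strain altered in DNA damage repair is grown with compound, and reduced growth is quantified against vehicle controls.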

[8] = NCI Yeast Anticancer Drug Screen. Data for the sgs1 mgt1 strain (AID 161);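 also: 0% = growth of cultures given vehicle only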; conditions: S. cerevisiae sgs1 mgt1 strain, hits give high values
In short: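 Growth of a repair-deficient yeast mutant was monitored after compound treatment and expressed as inhibition relative to vehicle-treated cultures.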

[9] = NCI Yeast Anticancer Drug Screen. Data for the CLN2oe strain (AID 163);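 also: 0% = growth of vehicle-only control cultures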; conditions: S. cerevisiae CLN2oe strain, hits give high values
In short: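 Values reflect how much compound exposure reduced yeast growth, referenced to vehicle-exposed cells. Assay organism is a strain with a defined genetic change affecting cell-cycle control.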

[10] = NCI Yeast Anticancer Drug Screen. Data for the cln2 rad14 strain (AID 165);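 also: 0% = growth equal to vehicle treated cultures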; conditions: S. cerevisiae cln2 rad14 strain, hits give high values
In short: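 Relative to vehicle controls, growth inhibition of compound-treated cln2 rad14 yeast was recorded.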

[11] = NCI Yeast Anticancer Drug Screen. Data for the bub3 strain (AID 167); conditions: S. cerevisiae bub3 mutant strain, hits give high values
In short: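 Screening used yeast with an engineered genetic alteration affecting cell cycle control. Compound-exposed cultures were compared with vehicle cultures, and reduced growth was taken as inhibition.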

[12] = NCI Yeast Anticancer Drug Screen. Data for the wt2 strain (AID 169);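 also: 0% = growth of vehicle-treated yeast cultures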; conditions: S. cerevisiae wt2 strain growth inhibition, hits give high values
In short: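 Values express reduction in yeast growth under compound treatment, referenced to vehicle-treated cells.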

[13] = NCI Yeast Anticancer Drug Screen. Data for the mlh1 strain (AID 171);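 also: 0% = growth of vehicle-treated control cultures of the same strain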; conditions: S. cerevisiae mlh1 strain growth inhibition, hits give high values
In short: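 Steps: expose the defined-mutant yeast strain to compound; expose a parallel culture to vehicle; measure growth; express compound effect as inhibition relative to the vehicle culture.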

[14] = NCI Yeast Anticancer Drug Screen. Data for the sgs1 strain (AID 173);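 also: 0% = growth of vehicle-only control cultures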; conditions: S. cerevisiae sgs1 mutant, hits give high values
In short: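 Treat defined-mutant yeast with compound; measure growth; calculate inhibition relative to vehicle-treated cells.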

[15] = NCI Yeast Anticancer Drug Screen. Data for the mlh1 rad18 strain (AID 175); conditions: S. cerevisiae mlh1 rad18 strain growth inhibition, hits give high values
In short: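 Test agents were incubated with a yeast strain of defined genotype (DNA damage repair defect). Inhibition of growth was derived by comparison with vehicle-exposed cultures.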

[16] = NCI Yeast Anticancer Drug Screen. Data for the rad18 strain (AID 177); conditions: S. cerevisiae rad18 mutant growth inhibition, hits give high values
In short: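 A genetically defined yeast mutant impaired in DNA damage repair was treated with test compounds, then its growth was measured against cultures receiving vehicle alone.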

[17] = at 5.0 µM (retest, dose inferred, filed as 0.5)
[18] = at 50.0 µM (retest, dose inferred, filed as 5.0)

Measured: growth inhibition

Cc1nc2ccccc2nc1NNc1ccccc1
active: [3]; at 100.0 µM 84% | [5]; at 50.0 µM 81.3% | [10]; [17] 79% | [11]; at 50.0 µM 74%
inactive: [1]; at 1.2 µM -5% | [1]; at 3.7 µM -8% | [1]; at 11.0 µM -4% | [1]; at 33.0 µM 4% | [1]; at 100.0 µM 24% | [2]; at 1.2 µM 4% | [2]; at 3.7 µM 9% | [2]; at 11.0 µM 14% | [2]; at 33.0 µM 17% | [2]; at 100.0 µM 20% | [3]; at 1.2 µM -9% | [3]; at 3.7 µM -5% | [3]; at 11.0 µM 22% | [3]; at 33.0 µM 65% | [4]; at 1.2 µM 4% | [4]; at 3.7 µM 3% | [4]; at 11.0 µM 3% | [4]; at 33.0 µM -13% | [4]; at 100.0 µM 26% | [5]; at 1.2 µM -6% | [5]; at 3.7 µM -12% | [5]; [17] 17% | [5]; at 11.0 µM 9% | [5]; at 33.0 µM 46% | [5]; [18] 34% | [5]; at 100.0 µM 60% | [6]; at 1.2 µM -2% | [6]; at 3.7 µM 0% | [6]; [17] -7% | [6]; at 11.0 µM 9% | [6]; at 33.0 µM 11% | [6]; [18] 39% | [6]; at 50.0 µM 41.6% | [6]; at 100.0 µM 22% | [7]; at 1.2 µM -3% | [7]; at 3.7 µM -7% | [7]; at 11.0 µM 0% | [7]; at 33.0 µM 7% | [7]; at 100.0 µM 38% | [8]; [17] 13% | [8]; [18] 32% | [8]; at 50.0 µM 36% | [9]; at 1.2 µM -7% | [9]; at 3.7 µM -2% | [9]; at 11.0 µM 10% | [9]; at 33.0 µM 18% | [9]; at 100.0 µM 18% | [10]; [18] 48% | [10]; at 50.0 µM -11.8% | [11]; at 1.2 µM 6% | [11]; at 3.7 µM 9% | [11]; [17] 38% | [11]; at 11.0 µM 28% | [11]; at 33.0 µM 51% | [11]; [18] 44% | [11]; at 100.0 µM 63% | [12]; at 1.2 µM 3% | [12]; at 3.7 µM 5% | [12]; at 11.0 µM 14% | [12]; at 33.0 µM 23% | [12]; at 100.0 µM 22% | [13]; at 1.2 µM 1% | [13]; at 3.7 µM -4% | [13]; at 11.0 µM 7% | [13]; at 33.0 µM 30% | [13]; at 100.0 µM 41% | [14]; at 1.2 µM 1% | [14]; at 3.7 µM 1% | [14]; at 11.0 µM 8% | [14]; at 33.0 µM 16% | [14]; at 100.0 µM 24% | [15]; [17] -8% | [15]; [18] 28% | [15]; at 50.0 µM 56.6% | [16]; at 1.2 µM -3% | [16]; at 3.7 µM -2% | [16]; at 11.0 µM -5% | [16]; at 33.0 µM 30% | [16]; at 100.0 µM 58%

CCC(C)NC1=NCC(C)S1 (stereo unspecified)
active: [11]; [18] 98%
inactive: [1]; at 1.2 µM -9% | [1]; at 3.7 µM -12% | [1]; at 11.0 µM -12% | [1]; at 33.0 µM -29% | [1]; at 100.0 µM -17% | [2]; at 1.2 µM -22% | [2]; at 3.7 µM -14% | [2]; at 11.0 µM -24% | [2]; at 33.0 µM -34% | [2]; at 100.0 µM -28% | [3]; at 1.2 µM -40% | [3]; at 3.7 µM -38% | [3]; at 11.0 µM -27% | [3]; at 33.0 µM -37% | [3]; at 100.0 µM -75% | [4]; at 1.2 µM -18% | [4]; at 3.7 µM -15% | [4]; at 11.0 µM -13% | [4]; at 33.0 µM -19% | [4]; at 100.0 µM -25% | [5]; at 1.2 µM -29% | [5]; at 3.7 µM -20% | [5]; [17] 44% | [5]; at 11.0 µM -32% | [5]; at 33.0 µM -34% | [5]; [18] 41% | [5]; at 50.0 µM 64.1% | [5]; at 100.0 µM -33% | [6]; at 1.2 µM -40% | [6]; at 3.7 µM -48% | [6]; [17] 42% | [6]; at 11.0 µM -63% | [6]; at 33.0 µM -51% | [6]; [18] 36% | [6]; at 50.0 µM 28.9% | [6]; at 100.0 µM -39% | [7]; at 1.2 µM -17% | [7]; at 3.7 µM -15% | [7]; at 11.0 µM -22% | [7]; at 33.0 µM -21% | [7]; at 100.0 µM -25% | [8]; [17] -9% | [8]; [18] 30% | [8]; at 50.0 µM 58.2% | [9]; at 1.2 µM -5% | [9]; at 3.7 µM 1% | [9]; at 11.0 µM -9% | [9]; at 33.0 µM 0% | [9]; at 100.0 µM -8% | [10]; [17] 44% | [10]; [18] 49% | [10]; at 50.0 µM 65.7% | [11]; at 1.2 µM -6% | [11]; at 3.7 µM -9% | [11]; [17] 19% | [11]; at 11.0 µM -8% | [11]; at 33.0 µM -16% | [11]; at 50.0 µM 57.7% | [11]; at 100.0 µM -17% | [12]; at 1.2 µM -20% | [12]; at 3.7 µM -21% | [12]; at 11.0 µM -28% | [12]; at 33.0 µM -26% | [12]; at 100.0 µM -22% | [13]; at 1.2 µM -27% | [13]; at 3.7 µM -27% | [13]; at 11.0 µM -22% | [13]; at 33.0 µM -36% | [13]; at 100.0 µM -42% | [14]; at 1.2 µM -26% | [14]; at 3.7 µM -21% | [14]; at 11.0 µM -16% | [14]; at 33.0 µM -38% | [14]; at 100.0 µM -29% | [15]; [17] 47% | [15]; [18] 27% | [15]; at 50.0 µM 62.6%
